Screens (PubChem)
Most compounds without a hit are left out; they make up all but 20% or so of the library.
Pf growth 96h: P. falciparum growth inhibition at 96 hour, primary screen for plastid delayed-death inhibitors; Potency, µM (titrated, usually from 28.7 µM), inactives show at the highest dose activity change, negative = inhibition, usual class: inhibitors; P. falciparum luciferase reporter growth, 96 h; actives 6.9% (n = 320,000); also: potency is read from the fitted curve at half-maximal effect; % is scaled to controls: 0 for no effect and ±100 for the full control effect
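Cell-based qHTS: luciferase-tagged P. falciparum in erythrocytes (2% hematocrit, 0.05% parasitemia final) incubated with compounds for 96 hours, 37 C, 5% CO2; luciferase detection reagent then added and luminescence measured.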
Pf growth 48h: P. falciparum growth inhibition at 48 hours (one generation) | P. falciparum luciferase growth in erythrocytes, 48 h | actives 5.9% (n = 310,000) | Potency, µM (top dose mostly 28.7 µM), without a hit: at the highest dose activity change, negative = inhibition, usual class: inhibitors | AID 504832; also: potency is read from the fitted curve at half-maximal effect; % is scaled to controls: 0 for no effect and ±100 for the full control effect
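First compound was added to culture medium, then infected red cells at 0.1% parasitemia and 2% hematocrit (final). After incubation at 37 C under 5% CO2, luciferase detection reagent was dispensed and light output recorded.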
HCMV inh: blocks human cytomegalovirus replication | AID 1259415 | actives 4.5% (n = 410,000) | HFF cells, HCMV-luciferase reporter, 72 h; active compounds read low | activity change, negative = inhibition, % at 57.5 µM; in the data active = activity change below about -60%; inconclusive = no clear call, values can overlap the other calls; inactive = above about -39%; also: % is scaled to controls: 0 for no effect and ±100 for the full control effect
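Steps: HFFs plated, 16 h 37C; compounds added; HCMV-luciferase added to MOI 1 PFU/cell; 72 h 37C; OneGlo reagent, 5 min room temperature; luminescence read, normalized to controls.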
Shiga toxin inh: Shiga toxin inhibition. inhibition, % at 38.7 µM. Vero cells, Shiga toxin protein synthesis inhibition reporter. AID 2315. actives 9.2% (n = 290,000); in the data active = inhibition mostly above about 28%, no sharp cut-off; inactive = mostly below about 43%; also: 0% is about no effect
Cycloheximide cs: counter-screen hit for Shiga toxin inhibitors, cycloheximide. cell reporter, cycloheximide protein synthesis inhibition counterscreen. max response, %. actives 12% (n = 300,000). AID 2314; in the data active = max response mostly above about 13%, no sharp cut-off; inactive = mostly below about 14%; also: read at 38.3 µM for the half of the compounds with a filed dose; 0% is about no effect
The depositor's hits bear a star; u = inconclusive; x = no result shown; ! = repeats disagree. Unless noted, calls follow the shape of the dose curve; as a rule, active = well fitted inhibition curve with a large enough effect; inconclusive = small, poorly fitted or top-dose-only effect, or another doubt; inactive = no such curve, though single readings can be large or run the other way.

SMILES	Pf growth 96h	Pf growth 48h	HCMV inh	Shiga toxin inh	Cycloheximide cs
CC1Cc2ccccc2N1CC(=O)Nc1ccc2c(c1)OCCCO2 (centres undefined)	11.7µM*	u	11.2	x	x
O=C(Cc1ccccc1F)Nc1nc(-c2cccnc2)cs1	-6.8%	u	-24.0	17.5	7.9
CCOc1ccc(-c2cc3nc(C4CCN(C(=O)OC(C)(C)C)CC4)c(C(=O)Nc4cc(OC)ccc4OC)cn3n2)cc1	x	x	11.7	x	x
C/C(=N\NC(=O)C(=O)Nc1ccc(C)cc1)c1ccncc1	20.8%	-2.6%	-1.0	-10.0	-1.5
COc1cccc(-c2csc(NC3OC(=O)c4c3ccc(OC)c4OC)n2)c1 (centres undefined)	143.6%	85.8%	15.8	41.5	46.1*
C=CCNC(=O)/C(C#N)=C/c1c(N2CCN(c3ccc(OC)cc3)CC2)nc2c(C)cccn2c1=O	u	13.1µM*	-10.1	3.0	-2.3
COc1cc(CC(=O)Nc2c(-c3ccccc3)[nH][nH]c2=O)cc(OC)c1	x	x	9.5	x	x
COC(=O)C(Cc1ccc(O)cc1)NC(=O)CCc1nc2ccccc2s1 (centres undefined)	u	0.0%	8.8	-5.3	-6.5
O=C(Nc1nc2c(Cl)cccc2s1)C1CC1	38.3%	29.4%	28.8	27.2	15.0
CC1Cn2c(nc(=O)c3c2NCN(CCc2ccccc2)C3)S1 (centres undefined)	0.0%	3.5%	-36.5	-8.5	-0.6
CCOC(=O)C1CCN(C(c2cccc(F)c2)c2c(O)cc(C)n(Cc3ccco3)c2=O)CC1 (centres undefined)	x	x	21.6	x	x
COc1ccc(S(=O)(=O)N2CCCCCC2)cc1NC(=O)CCc1cc(OC)c(OC)c(OC)c1	x	x	-5.8	x	x
O=C(Nc1cccnc1)c1cccnc1Cl	29.1%	8.9%	15.0	17.6	9.3
CN(C)C(CNc1ncccn1)c1ccccc1 (centres undefined)	23.3%	14.3%	-31.8	28.1	9.5
COc1ccc(-c2oc3ccc(-c4ccc5c(c4)OCO5)cc3c2C#CC2(O)CCCCC2)cc1	x	x	35.2	x	x
Cc1cc(/C=C(\C#N)C(=O)NC2CCCCCC2)c(C)n1C	4.3%	-0.8%	-35.8	50.7	6.8
O=C(CSc1nncc2ccccc12)N1CCOCC1	x	4.7%	-11.7	37.1	17.2*
CCN(CC)C(=O)Cn1nc(-c2ccccc2O)nc1SCC(=O)Nc1ccc(OC)cc1	9.2%	u	-2.3	-9.6	10.0
CCOC(=O)N1CCN(c2nc3ccccc3nc2C(C#N)C(=O)NCCc2ccccc2)CC1 (centres undefined)	u	7.38µM*	-17.5	-6.8	-2.7
O=C(O)c1ccc(Nc2nc(-c3ccc([N+](=O)[O-])cc3)nc3ccccc23)cc1	0.0%	u	23.5	-5.8	-4.1
COc1ccc(OC)c(/C=N/NC(=O)c2[nH]ncc2Br)c1	54.5%	45.4%	-22.3	72.3*	42.5*
COc1ccc(C(=O)C2CCCN(C(=O)CSC)C2)cc1OC (centres undefined)	13.1µM*	19.1%	89.9	-2.7	-0.9
Cc1ccc2c(CSc3nnc(N)s3)cc(=O)oc2c1	x	35.0%	-14.8	59.5*	32.0*
O=C(CSc1ncc(-c2ccc(F)cc2)n1Cc1ccco1)Nc1ccc2c(c1)OCO2	x	u	11.9	110.2*	39.5*
O=c1nc(-c2ccccc2)c2ccccc2[nH]1	-25.3%	x	18.0	-0.9	2.1
SMILES	Pf growth 96h	Pf growth 48h	HCMV inh	Shiga toxin inh	Cycloheximide cs
CC(C)N(Cc1ccccc1)C(=O)/C=C/c1ccccc1[N+](=O)[O-]	-3.6%	10.4µM*	-28.1	-15.6	-2.0
CCCn1c(CC)nc([N+](=O)[O-])c1Sc1ccc(C)cc1	10.4µM*	u	-20.1	-32.1	4.8
C=C1CCN(C(Cc2ccccc2)C(=O)Nc2ccc(OC)cc2)S(=O)(=O)c2ccccc21 (centres undefined)	x	x	x	16.6	9.3
CCOC(CCNC(=O)c1cn(C)c(=O)c2c1c1ccccc1n2C)OCC	185.9%	-5.9%	1.7	-7.4	-4.5
CNC(=O)C[C@H]1C(=O)N(CCc2ccccc2)C[C@@H]1Cc1ccccc1	x	x	1.0	x	x
COC(=O)C1=C(N)OC2=C(C(=O)CC(C)(C)C2)C1c1ccoc1 (centres undefined)	3.2%	15.2%	-1.2	14.6	-3.0
CCC(=O)N1CCN(c2ccc(Cl)cc2NC(=S)NC(=O)c2ccco2)CC1	x	x	13.7	x	x
OCc1nc2ccccc2n1CCCOc1ccccc1	u	163.6%	51.9	34.8*	30.1*
Cc1cc(F)ccc1S(=O)(=O)Nc1ccccc1C(=O)Nc1ccccc1-c1nc2ccccc2[nH]1	1.85µM*	9.28µM*	x	-8.9	15.6
Cc1c(Br)c(C(F)(F)F)nn1CC(=O)N(C)C1CCCCC1	-29.2%	19.1%	-24.0	-7.7	-4.0
N#CCCN1CCN(C2=NC(=O)C(=C3CCCCC3)S2)CC1	2.62µM*	0.0%	69.0	61.5	34.8*
